From PubChem BioAssay (NCI)
About 83,000 compounds went through this panel and 20% of them were active in at least one assay; those are over-represented in the sample as a whole.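 Negative percent growth values reflect cell death: -40 means 40% of the cells present at the start died, and -100 means all died.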 Values without a mark were called inactive. Calls of active or inactive are those of the source. How the source made its calls: active means growth percent below 10; inactive means the rest.

Assays:
Experiment in all cases: NCI-60 one-dose screen, 48 h (100 = growth as untreated, 0 = no growth, -100 = all killed)
Details in all cases: 10 µM unless noted
DU-145 prostate = test system: DU-145 prostate
K-562 leukemia = test system: K-562 leukemia
MALME-3M melanoma = test system: MALME-3M melanoma
MDA-MB-231 breast = test system: MDA-MB-231 breast
RXF 393 renal = test system: RXF 393 renal
SF-268 CNS = test system: SF-268 CNS
SF-295 CNS = test system: SF-295 CNS
SF-539 CNS = test system: SF-539 CNS
UACC-257 melanoma = test system: UACC-257 melanoma
M14 melanoma = test system: M14 melanoma

| SMILES | growth (DU-145 prostate) | growth (K-562 leukemia) | growth (MALME-3M melanoma) | growth (MDA-MB-231 breast) | growth (RXF 393 renal) | growth (SF-268 CNS) [%] | growth (SF-295 CNS) | growth (SF-539 CNS) | growth (UACC-257 melanoma) | growth (M14 melanoma) |
| --- | --- | --- | --- | --- | --- | --- | --- | --- | --- | --- |
| CCOC(=O)c1cn2c3c(cc(F)cc3c1=O)C(CC)c1ccccc1C2 (stereo not given) | 104% | 78.1% | 90.8% | 104% | 118% | 96.8 | 91.5% | 97.5% | 96.3% | 114% |
| CCOc1ccc(-c2cnnn2-c2nonc2-n2cccc2)cc1 | -9.36% (active) | 5.54% (active) | 52.6% | 4.16% (active) | -30.1% (active) | 50.7 | 8.24% (active) | -19.5% (active) | 65% | 9.7% (active) |
| CCC(C)Oc1cc(/C=N/NC(=O)c2cnn3c2NC(c2ccccc2)C3)ccc1OC (stereo not given) | 45.6% | 15.8% | 58.4% | 39.4% | 21% | 44.7 | 18.7% | 9.65% (active) | 55.5% | 34% |
| Nc1nc2c(s1)CCc1c-2c(Br)n(Cc2ccccc2)c1Br | 109% | 15.4% | 37.8% | 80.9% | 17.9% | 89.1 | 120% | 93.4% | 96.9% | 91.8% |
| CCN(CC)CCCNc1ccc(C)c2sc3ccccc3c(=O)c12 | 43.2% | -7.56% (active) | -61.7% (active) | -12.1% (active) | 1.02% (active) | 48.1 | 32.5% | 51.5% | -61.3% (active) | -64.8% (active) |
| CC1CCCCN1S(=O)(=O)c1ccc(CN=C=S)cc1 (stereo not given) | 63.8% | 9.18% (active) | 87.1% | 51.1% | 51.9% | 91.1 | 99.6% | 78.3% | 79.9% | 42% |
| CCOC(=O)n1cc(C2=C(c3cn(C)c4ccccc34)COC2=O)c2ccccc21 | -14.3% (active) | 5.86% (active) | 37.2% | 25.5% | 19.6% | 26 | 1.58% (active) | -16.3% (active) | 55.1% | 20.1% |
| N#C/C(=C\c1ccc[nH]1)c1cc2ccccc2[nH]1 | 80% | 42.5% | 88% | 59.7% | 92.5% | 78.1 | 53.7% | 79.7% | 69.9% | 80.3% |
| COc1cc(-c2nc(SC(C)C)nc(Nc3cccc(C)c3)c2C#N)cc(OC)c1OC | 109% | 99.5% | 108% | 99.2% | 127% | 107 | 101% | 107% | 98.9% | 108% |
| O=C1CN2CCC1C/C2=C\c1ccnc2c(Cl)cccc12 (stereo not given) | 111% | 95.7% | 112% | 90.1% | 107% | 101 | 91.2% | 110% | 95.2% | 103% |
| O=C1C(Br)=C(c2ccccc2)C(=O)C(Br)=C1c1ccccc1 | 105% | 76.2% | 114% | 94.6% | 102% | 102 | 97.9% | 98.6% | 96.2% | 104% |
